Test results published in PubChem BioAssay.
Values without a mark were called inactive. No rule for the calls is given here.

Molecular target: Pantothenate synthetase (Mycobacterium tuberculosis (strain ATCC 25618 / H37Rv)) (UniProt P9WIL5)
Assay: Coupled enzyme confirmation of inhibitors against recombinant Mtb PanC (AID 375);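 also: 0% = full reaction with vehicle and 100% = no enzyme background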
Settings: coupled enzyme assay; at 10 µM, hits give high values

Sequence of Pantothenate synthetase (Mycobacterium tuberculosis (strain ATCC 25618 / H37Rv)) (P9WIL5 whole entry, looked up): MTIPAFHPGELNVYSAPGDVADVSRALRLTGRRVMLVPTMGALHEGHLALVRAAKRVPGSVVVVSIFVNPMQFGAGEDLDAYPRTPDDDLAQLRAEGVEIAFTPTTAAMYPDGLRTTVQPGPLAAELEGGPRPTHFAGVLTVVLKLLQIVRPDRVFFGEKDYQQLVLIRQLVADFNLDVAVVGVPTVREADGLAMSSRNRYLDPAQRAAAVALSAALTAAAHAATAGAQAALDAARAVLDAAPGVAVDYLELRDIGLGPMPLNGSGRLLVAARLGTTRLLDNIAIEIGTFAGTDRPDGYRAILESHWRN

Row | Structure (SMILES) | inhibition [%]
1 | Cc1c(C(=O)Nc2nnc(C(F)(F)F)s2)oc2ccccc12 | 5
2 | CN1CCN(/C=N/c2sc3c(c2C#N)CCCCC3)CC1 | 4
3 | CC(C)C12CN3CC(C(C)C)(CN(C1)C3c1ccc3c(c1)OCO3)C2=O (stereo not given) | 0
4 | COCCn1c(SCC(=O)Nc2nnc(C)s2)nnc1-c1c[nH]c2ccccc12 | 0
5 | CC1(C)CC(=O)c2cc(OCC(=O)NCCCN3CCN(c4ccccc4F)CC3)ccc2O1 | 0
6 | O=C(O)COc1cccc(NC(=O)C2CCCO2)c1 (stereo not given) | 0
7 | CCOc1ccccc1N1CCN(c2nc(N)c(C#N)c(CC#N)c2C#N)CC1 | 0
8 | CCOc1ccccc1N1C(=O)c2ccc(C(=O)Nc3cccnc3)cc2C1=O | 4
9 | CC(C)n1c(NCc2c[nH]c3ccccc23)nc2ccccc21 | 0
10 | CCC(=O)Nc1cc(C)c(NC(=O)C23CC4CC(CC(C4)C2)C3)cn1 | 5
11 | CCCCCCC1/C(=N/O)CCC1C(=O)OC (stereo not given) | 0
12 | O=C(CCn1c(=O)sc2ccccc21)NC1=NCCS1 | 3
13 | Cc1nc2c(-c3ccccc3)c(C)[nH]n2c(=O)c1Cl | 0
14 | COCCn1nnnc1C(c1ccccc1OC)N1CCc2ccccc2C1 (stereo not given) | 0
15 | Cc1cccc(N(C)C(=S)Oc2ccc3ccccc3c2)c1 | 7
16 | Cc1cc(NC(=O)CS(=O)(=O)c2cn(Cc3cccc(F)c3)c3ccccc23)no1 | 4
17 | COc1ccc2c(c1)CCc1c(C(=O)N3CC4(C)CC3CC(C)(C)C4)noc1-2 (stereo not given) | 0
18 | CCCCCCCCCCCCCCCC(O)C(N)CO (stereo not given) | 0
19 | CCCC(=O)Nc1cccc(NC(=O)CN2CCN(c3ccccc3OC)CC2)c1 | 0
20 | CCOC(=O)N1CCC(NC(=O)CN2C(=O)CCSc3ccccc32)CC1 | 0
